# Results published in the supplement of paper PMC4709259.
# ± gives the standard deviation.
# System: Jurkat
# Assay: mean cell size (FSC-A) relative to DMSO control (fraction of control); higher = larger cells
# Details: 48 h
# Summary of the method: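 Jurkat cells seeded at 600 cells/µl were incubated 1 h, then exposed for 48h to the Enzo Screen-Well FDA Approved Drug Library v2.0 at 25µM in 0.9% (v/v) final DMSO. Drugs that cut counts below 20% of controls were diluted 10-fold and retested, down to 25nM. Cell count and mean cell size (forward scatter area) were read on an Accuri C6 flow cytometer, relative to solvent-only controls. Plates held 6-12 controls; values are means of 3 biological replicates.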
row,Compound,mean cell size
1,COc1cc(C)c(/C=C/C(C)=C/C=C/C(C)=C/C(=O)O)c(C)c1C [Acitretin] (concentration: 25 µM),0.883 ± 0.021
2,Nc1nc(F)nc2c1ncn2[C@@H]1O[C@H](COP(=O)(O)O)[C@@H](O)[C@@H]1O [Fludarabine Phosphate] (concentration: 2.5 µM),1.327 ± 0.0094
3,CC=CC(=O)N(CC)c1ccccc1C [Crotamiton] (concentration: 25 µM),0.972 ± 0.034
4,C[C@H]1O[C@H](O[C@H]2[C@H](O)[C@@H](O)[C@@H](O[C@@H]([C@H](O)[C@@H](O)C=O)[C@H](O)CO)O[C@@H]2CO)[C@H](O)[C@@H](O)[C@@H]1N[C@H]1C=C(CO)[C@@H](O)[C@H](O)[C@H]1O [Acarbose] (concentration: 25 µM),1.04 ± 0.047
5,CO/N=C(\C(=O)N[C@@H]1C(=O)N2C(C(=O)O)=C(CSc3nc(=O)c(=O)[nH]n3C)CS[C@H]12)c1csc(N)n1 [Ceftriaxone·Na] (concentration: 25 µM),0.969 ± 0.028
6,CC=CC1=C(C(=O)O)N2C(=O)[C@@H](NC(=O)[C@H](N)c3ccc(O)cc3)[C@H]2SC1 [Cefprozil] (concentration: 25 µM),0.951 ± 0.035
7,CC(C)Cn1cnc2c(N)nc3ccccc3c21 [Imiquimod] (concentration: 25 µM),0.936 ± 0.018
8,CCC(C)n1ncn(-c2ccc(N3CCN(c4ccc(OCC5COC(Cn6cncn6)(c6ccc(Cl)cc6Cl)O5)cc4)CC3)cc2)c1=O (stereo not drawn) [Itraconazole] (concentration: 25 µM),1.11 ± 0.071
